A short description of assay [1]: qHTS assay to identify small molecule antagonists of the glucocorticoid receptor (GR) signaling pathway - cell viability counter screen (AID 720693). Note: nearly all actives have a fitted effect of over 55% in size. Note: potency is the fitted concentration of half-maximal effect.
The nature of assay [2]: qHTS assay for identifying genotoxic compounds that show differential cytotoxicity against isogenic chicken DT40 cell lines with known DNA damage response pathways - wild type cell line (AID 743012). Note: nearly all actives have a fitted effect of over 60% in size. Note: potency is the fitted concentration of half-maximal effect. The method, boiled down: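 Quantitative HTS on parental DT40 cells: 40 h compound treatment at 37 C/5% CO2, with viability then determined by CellTiter-Glo luminescence. Values serve as the DNA repair-proficient reference for differential cytotoxicity.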

The nature of assay [3]: qHTS assay for identifying genotoxic compounds that show differential cytotoxicity against isogenic chicken DT40 cell lines with known DNA damage response pathways - Rev3 mutant cell line (AID 743014). Note: nearly all actives have a fitted effect of over 55% in size. Note: potency is the fitted concentration of half-maximal effect.
A short description of assay [4]: qHTS assay for identifying genotoxic compounds that show differential cytotoxicity against isogenic chicken DT40 cell lines with known DNA damage response pathways - Rad54/Ku70 mutant cell line (AID 743015). Note: nearly all actives have a fitted effect of over 60% in size. Note: potency is the fitted concentration of half-maximal effect.
Assay [5] is described as follows: qHTS assay to identify small molecule antagonists of the androgen receptor (AR) signaling pathway - cell viability counter screen (AID 743033; note: nearly all actives have a fitted effect of over 45% in size; note: potency is the fitted concentration of half-maximal effect).
For assay [6], the target named is Androgen receptor (Homo sapiens) (UniProt P10275). In words: qHTS assay to identify small molecule agonists of the androgen receptor (AR) signaling pathway (AID 743036; active = well fitted activation curve with a large enough effect in the signal ratio in the repeat runs, with a control signal flat, not every such curve was filed as active; the % refers to the signal ratio). The method, boiled down: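 Reporter line: GeneBLAzer AR-UAS-bla-GripTite (HEK293). Steps: plate cells, 4 h rest, add compounds, 16 h at 37C, add LiveBLAzer B/G substrate, 2 h at RT, read fluorescence.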

Assay [7] can be described thus: qHTS assay to identify small molecule antagonists of the androgen receptor (AR) signaling pathway using the MDA cell line - cell viability counter screen (AID 743041; note: nearly all actives have a fitted effect of over 45% in size). The method, boiled down: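 MDA-kb2 AR-luc human breast carcinoma cells (MMTV-luciferase, AR/GR responsive) were treated with compounds plus R1881 agonist for 16 h at 37 °C. Viability was read as CellTiter-Fluor fluorescence in the same wells as the reporter assay.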

Assay [8] concerns the target Androgen receptor (Homo sapiens) (UniProt P10275). The assay can be described thus: qHTS assay to identify small molecule antagonists of the androgen receptor (AR) signaling pathway using the MDA cell line (AID 743042; note: nearly all actives have a fitted effect of over 55% in size; note: potency is the fitted concentration of half-maximal effect). The method, boiled down: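 MDA-kb2 cells (human breast carcinoma, stably carrying an MMTV-luciferase reporter responsive to AR and GR) were plated at 3,000 cells/well and preincubated 5 hr at 37C, then given compound plus R1881 agonist for 16 h. ONE-Glo luminescence was read.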

The nature of assay [9]: qHTS assay to identify small molecule antagonists of the thyroid receptor (TR) signaling pathway - cell viability counter screen (AID 743064). Note: nearly all actives have a fitted effect of over 50% in size. Note: potency is the fitted concentration of half-maximal effect. The method, boiled down:
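Plate GH3.TRE-Luc cells; incubate 4 h at 37 °C; add compound, then T3 to 1 nM final; incubate 23.5 h; add CellTiter-Fluor; incubate 30 min at 37 °C, 5% CO2; read fluorescence.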

Assay [10] concerns the target Androgen receptor (Homo sapiens) (UniProt P10275). In words: qHTS assay to identify small molecule agonists of the androgen receptor (AR) signaling pathway using the MDA cell line (AID 743040; note: nearly all actives have a fitted effect of over 20% in size). Summed up:
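MDA-kb2 breast carcinoma cells stably carrying an MMTV-driven luciferase reporter (AR- and GR-responsive) were seeded and held 5 h at 37C, 0% CO2, then exposed to compounds in DMSO for 16 h. Luminescence was read 30 min after ONE-Glo addition.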

Each structure is given as a SMILES string. “And” between values parts separate entries of the source, which are not always exact repeats. Equal entries are not always repeated. Records with an inconclusive call do not appear. The source holds several records for some structures; these can differ, active in one and inactive in another. The source made the active and inactive calls. Unless noted, calls come from the whole dose curve; as a rule, active = well fitted curve in the direction sought with a large enough effect in the repeat runs; inconclusive = weak or mixed curves; inactive = no such curve, though single readings can be large; an effect the other way counts as inactive or inconclusive.

Androgen receptor (Homo sapiens), sequence (P10275 whole entry, looked up): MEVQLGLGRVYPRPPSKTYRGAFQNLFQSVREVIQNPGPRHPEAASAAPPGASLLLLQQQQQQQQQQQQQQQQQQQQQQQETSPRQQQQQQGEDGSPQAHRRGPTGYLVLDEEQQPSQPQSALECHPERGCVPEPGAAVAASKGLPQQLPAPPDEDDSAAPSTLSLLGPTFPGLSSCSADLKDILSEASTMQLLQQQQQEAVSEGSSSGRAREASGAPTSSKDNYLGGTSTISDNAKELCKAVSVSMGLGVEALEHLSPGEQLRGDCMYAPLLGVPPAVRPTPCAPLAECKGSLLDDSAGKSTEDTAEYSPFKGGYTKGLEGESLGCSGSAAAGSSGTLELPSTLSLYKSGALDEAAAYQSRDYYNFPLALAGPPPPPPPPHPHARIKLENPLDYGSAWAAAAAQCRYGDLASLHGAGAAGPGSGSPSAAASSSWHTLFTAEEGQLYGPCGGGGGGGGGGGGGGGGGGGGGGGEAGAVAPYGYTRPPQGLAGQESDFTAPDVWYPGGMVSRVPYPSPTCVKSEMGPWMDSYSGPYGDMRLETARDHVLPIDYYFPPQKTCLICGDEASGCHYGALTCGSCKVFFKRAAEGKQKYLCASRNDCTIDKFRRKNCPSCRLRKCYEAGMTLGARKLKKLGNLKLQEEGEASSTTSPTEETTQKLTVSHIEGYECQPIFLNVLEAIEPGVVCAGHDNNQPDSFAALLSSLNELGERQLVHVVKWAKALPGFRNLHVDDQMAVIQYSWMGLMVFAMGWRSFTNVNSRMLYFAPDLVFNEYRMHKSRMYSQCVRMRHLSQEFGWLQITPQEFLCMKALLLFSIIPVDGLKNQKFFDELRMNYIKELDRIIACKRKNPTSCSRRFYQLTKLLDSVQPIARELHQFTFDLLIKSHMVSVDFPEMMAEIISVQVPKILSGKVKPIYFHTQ

For the compound `c1ccc2c(c1)Oc1ccccc1S2`, the Potency entry in [1], in [2], in [3], in assay [4] and in [5] was “inactive” throughout.

As to `Cc1ccc2c(n1)Oc1ccc(C(C)C(=O)OCC(=O)N(C)C)cc1C2` (configuration not stated), the Potency result in assay [1], in assay [3], in assay [4], in assay [5], in assay [7] and in assay [8] was “inactive” each time. Moreover, the Potency entry in assay [9] is “inactive”. In addition, in assay [2], the Potency was 26.6 µM (active). Besides, in assay [6], the compound was classed as inactive.

Take `O=C(Nc1ccc(Cl)cc1)Nc1ccc(Cl)c(Cl)c1`: the Potency was 4.77 µM (active) and 7.73 µM (active) and 6.92 µM (active) in [1]; 3.35 µM (active) and 6.08 µM (active) and 2.73 µM (active) in assay [2]; 2.66 µM (active) and 4.31 µM (active) and 2.17 µM (active) in [3]; 2.66 µM (active) and 5.42 µM (active) and 2.17 µM (active) in assay [4]; 3.38 µM (active) and 1.94 µM (active) and 3.89 µM (active) in assay [5]; 43.1 µM (active) and 13.7 µM (active) in assay [8]. The Potency in assay [9] is 4.22 µM (active) and 3.44 µM (active). Further, in assay [10], the Potency entry was “inactive”.

`CC(C)OC=O`: the Potency result in assay [1], in assay [2], in [4], in assay [5] and in assay [7] was “inactive” each time. For the same compound, the Potency in [3] is 72.9 µM (active) and inactive.

Take `CCCCC(CC)COCC1CO1` (configuration not stated): the Potency result in assay [1], in [2], in [3], in [4], in [5] and in assay [7] was “inactive” throughout.

As to `c1cc(-c2ccncc2)ccn1`, the Potency result in assay [1], in assay [2], in assay [3], in assay [4] and in [5] was “inactive” each time.

In the case of `c1ccc2c(c1)c1cccc3ccc4cccc2c4c31`, the Potency result in [1], in [2], in [3], in [4], in [5] and in [10] was “inactive” throughout. Moreover, the Potency result in [7] and in assay [8] was “inactive” throughout.

For the compound `CN(C)CCN(Cc1cccs1)c1ccccn1`, the Potency result in assay [1], in assay [3], in assay [4], in assay [5] and in [7] was “inactive” each time. Also, in [2], the Potency is 29.8 µM (active) and inactive.

Take `c1ccc2sc(SSN3CCOCC3)nc2c1`: in [1], the Potency result is “inactive”. The Potency was 2.43 µM (active) in assay [2]; 9.67 µM (active) and 2.73 µM (active) in assay [3]; 13.7 µM (active) and 2.17 µM (active) in assay [4]; 4.36 µM (active) in assay [5].

As to `COC(=O)Nc1nc2ccc(S(=O)c3ccccc3)cc2[nH]1` (configuration not stated), the Potency result in assay [1], in assay [5] and in [7] was “inactive” throughout. For the same compound, the Potency is 9.44 µM (active) and 6.85 µM (active) in [2]; 11.9 µM (active) and 6.11 µM (active) in assay [3]; 13.3 µM (active) and 8.63 µM (active) in assay [4].

In the case of `NC=O`, the Potency result in assay [1], in assay [2], in [3], in assay [4] and in assay [5] was “inactive” each time.

Consider `CCC(C)CO` (configuration not stated), for which the Potency result in [1], in assay [2], in assay [3], in assay [4], in assay [5] and in assay [7] was “inactive” each time.

On to `CN1C(C(=O)Nc2ccccn2)=C(O)c2ccccc2S1(=O)=O`, for which the Potency result in assay [1], in [2], in [3], in [4], in assay [5] and in [7] was “inactive” throughout.

In the case of `C=C(C)C1CC=C(C)CC1` (configuration not stated), the Potency entry in [1], in [2], in [3], in assay [4], in assay [5] and in assay [7] was “inactive” throughout.

For `COc1ccc(C(=O)CC(=O)c2ccc(C(C)(C)C)cc2)cc1`, the Potency entry in assay [1], in [2], in assay [3], in [4], in [5] and in [7] was “inactive” each time.

Turning to `Nc1ccc(Cl)cc1Cl`, the Potency entry in [1], in [2], in assay [3], in assay [4], in assay [5] and in [7] was “inactive” in each case. For the same compound, the Potency entry in [9] is “inactive”.

For `CC(C)=CCCC(C)CCO` (configuration not stated), the Potency result in assay [1] and in assay [5] was “inactive” in each case. Besides, the Potency in assay [2] is 61.1 µM (active); in assay [3], “inactive and 30.6 µM (active)”; in assay [4] it was “inactive and 27.3 µM (active)”.

On to `COc1cc([C@@H]2c3cc4c(cc3[C@H](O)[C@H]3COC(=O)[C@H]23)OCO4)cc(OC)c1OC`, for which the Potency result in assay [1], in assay [5], in [10], in [7] and in [8] was “inactive” in each case. For the same compound, the Potency is 26.6 nM (active) and 24.3 nM (active) in assay [2]; 29.8 nM (active) and 19.3 nM (active) in [3]; 29.8 nM (active) and 21.7 nM (active) in assay [4]; 43.2 nM (active) in [9].

Consider `Clc1nc(Cl)c(Cl)c(Cl)c1Cl`, for which the Potency entry in assay [1], in assay [2], in [3], in assay [4], in [5] and in assay [7] was “inactive” each time. For the same compound, the Potency entry in assay [9] is “inactive”.

Take `COC(C)COC(C)COC(C)CO` (configuration not stated): the Potency entry in [1], in assay [2], in assay [3], in assay [4], in [5] and in [10] was “inactive” throughout. Besides, the Potency result in assay [8] and in assay [9] was “inactive” each time. The compound was called inactive in [6].

For `NNc1ccc(C(=O)O)cc1`, the Potency result in assay [1], in assay [2], in assay [3], in [4] and in [5] was “inactive” each time.

With `OCCO`, the Potency result in [1], in assay [2], in assay [3], in [4], in assay [5] and in assay [10] was “inactive” in each case. The Potency entry in [7], in assay [8] and in [9] was “inactive” throughout. The compound was called inactive in [6].

Take `Brc1cc(Oc2cc(Br)c(Br)c(Br)c2Br)c(Br)c(Br)c1Br`: the Potency result in assay [1], in assay [2], in assay [3], in assay [4], in assay [5] and in assay [7] was “inactive” each time. In assay [9], the Potency result is “inactive”.

The values above are taken from PubChem BioAssay (Tox21).
